Source: the OligoGym collection

Target: TMCO6
Experiment: pooled miR-30 sensor sort-seq; sequence = guide strand
Details: shRNA
Note: reference of the scale not given here.

Sequence	sensor-assay potency score (higher = more potent)
TTTTCTGCAACATTGCACAGAA	0.104
TACTGGACAAACAAGCTTGATG	-0.998
AACATTGCACAGAACTGTGAGC	-0.57
TTGTAGCATGTGCTGAGGGAGA	-1.18
TTTGTAGCATGTGCTGAGGGAG	-0.612

Target: TMED3
Experiment: as above
Details: shRNA

Sequence	sensor-assay potency score (higher = more potent)
TACCACAGCAGCATCGTTCTGC	0.426
TAGTTGTAAATGTCTTTTCAGC	-1.07
TAGCAGTCAACATCGTAGTGGC	-0.101
TTGTCCGGCAGCTCGAAGGTGA	-0.973
TACTGCTTCTTCGTTTCTCTGT	-0.244
ATCGTCTCGCCAACAGACCAGT	-1.25
TTCGTTTCTCTGTAGATGGTGT	0.459
TATTAAGGTCTTCCGCTCGGGC	-0.618
ATAGCAGTCAACATCGTAGTGG	-0.497
TACATAGCAGTCAACATCGTAG	-0.235
TTCAACAGTAGCACCTGACTGA	0.248
TTGAAAGTCAAAGTAGACGGTC	-0.0324

Target: TMED9
Experiment: as above
Details: shRNA

Sequence	sensor-assay potency score (higher = more potent)
TTGAGGTGCCGCATCTGCCAGA	-0.928
TTTCTGGATCTGCTCCACTTGT	-1.3
TTCACCTCCACAAACATGCCAA	-0.184
TTGGAGTGAAGACAGATCTGGT	-0.176
ATGACCATGGTCTCGTCCGGGA	-0.96
TTGTCATACAGCTGCGTCCGGT	-1.2
TAACACTGTGATTCTGAGGTGC	0.27
TCAGTAACTAAGACTCTGCAGG	-0.549
TGTCTTTAGCAGCAATTTCTGC	-1.06
TATGACCATGGTCTCGTCCGGG	-0.321
TTTAGCAGCAATTTCTGCATAG	-0.576
TGGGAAGTGAAAGTGAACCTGC	0.118

Target: TMEFF2
Experiment: as above
Details: shRNA

Sequence	sensor-assay potency score (higher = more potent)
TTGTGTTATCTTGACATCGACC	-0.895
TAGATCTCTTGTCTTATTCTTT	-0.31
TTGTCTGAACTGTAGTGCCCTG	-0.73
TAGCATTCTCTGCATAATCTGT	-0.543
TTGTTGTATTGTCTGAACTGTA	-0.51
TACAGGACCGGGAACAACGTAT	-0.637
TCAATATTACACACACACCAGA	-1.06
TATAGAACACTGTAGTCCTTTT	-0.956
TTTTTTCACAGTGTTGTCCAGT	-0.255
TAGAATGCTCACACTTCCCATG	-0.607
TTAAGACATACTGAAATCGTAC	-0.191
